Source: PubChem BioAssay (EPA / NIEHS)
Records with an inconclusive call do not appear. The source made the active and inactive calls. The calls were made as follows: active = hit-call score of the fitted dose curve at least 0.9, where 1 is the maximum; inconclusive = response in the unintended direction; inactive = score below 0.9.

The compounds below were run against human Adenosine A1 Receptor (AdoRA1), ADORA1 (gene 134) (UniProt P30542) (assay: NVS_GPCR_hAdoRA1: NovaScreen (NVS) G Protein-Coupled Receptor Assay for human Adenosine A1 Receptor (AdoRA1) (AID 2283254)).
Chain of human Adenosine A1 Receptor (AdoRA1), ADORA1 (gene 134) (P30542 whole entry, looked up): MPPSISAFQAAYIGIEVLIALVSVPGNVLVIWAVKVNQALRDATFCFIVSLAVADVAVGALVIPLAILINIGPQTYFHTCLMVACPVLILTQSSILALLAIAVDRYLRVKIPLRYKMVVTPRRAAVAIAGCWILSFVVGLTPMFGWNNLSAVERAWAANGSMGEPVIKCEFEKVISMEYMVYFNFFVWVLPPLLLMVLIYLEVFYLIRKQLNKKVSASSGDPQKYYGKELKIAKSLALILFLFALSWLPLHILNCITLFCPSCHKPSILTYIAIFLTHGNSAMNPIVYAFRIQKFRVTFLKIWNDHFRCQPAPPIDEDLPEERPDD
Experimental: NVS_GPCR_hAdoRA1 is a biochemical, single-readout assay that uses extracted gene-proteins from Human cortical membranes in a tissue-based cell-free assay. Measurements were taken 1 hour after chemical dosing in a 96-well plate.NVS_GPCR_hAdoRA1 is one of one assay component(s) measured or calculated from the NVS_GPCR_hAdoRA1 assay. It is designed to make measurements of radioligand binding, a form of binding reporter, as detected with scintillation counting signals by Filter-based radiodetection technology.Data from the assay component NVS_GPCR_hAdoRA1 was analyzed into 1 assay endpoint. This assay endpoint, NVS_GPCR_hAdoRA1, was analyzed in the positive analysis fitting direction relative to DMSO as the negative control and baseline of activity. Using a type of binding reporter, loss-of-signal activity can be used to understand changes in the binding as they relate to the gene ADORA1. Furthermore, this assay endpoint can be referred to as a primary readout, because the performed assay has only produced 1 assay endpoint. To generalize the intended target to other relatable targets, this assay endpoint is annotated to the gpcr intended target family, where the subfamily is rhodopsin-like receptor.
Binding assays used specific radioligands (tritiated, iodinated) with non-radioactive competitive displacement ligands in agonist or antagonist protocols (as indicated) and various reference compounds and inhibitors to titrate specific binding to receptors and transporters. Most enzyme assays (CYPs, kinases, phosphatases, proteases, HDACs) used recombinant protein and specific substrates (fluorescence mostly, some colorimetric and radioactive) and inhibitors, followed by a biochemical separation of substrate and product. All assays for the biochemical HTS were initially run in duplicate at a single concentration (10 uM for CYP450 assays and 25 uM for all others). […] Each assay was run with positive and negative controls, and concurrent controls on every plate. The follow-up (secondary) screen tested active chemical-pairs in concentration series, as well as a few additional assays not tested in the primary screen, some selected negative inactives, and several cases re-run in the concentration series for confirmatory purposes.

| Structure (SMILES) | AC50 | outcome |
| --- | --- | --- |
| CN(C[C@@H](CC[N+]12CCC(C3CCCCC3)(CC1)CC2)c1ccc(Cl)c(Cl)c1)C(=O)c1cc(C(F)(F)F)cc(C(F)(F)F)c1 | 16.7 µM (active) | – |
| O=c1c(-c2ccc(O)cc2)coc2cc(O)cc(O)c12 | – | inactive |
| CN(C)C(=O)C1(N2CCCCC2)CCN(CC[C@@]2(c3ccc(Cl)c(Cl)c3)CN(C(=O)c3ccccc3)CCO2)CC1 | – | inactive |
| Oc1ccc2ccccc2c1 | – | inactive |
| CCCOC(=O)c1cc(O)c(O)c(O)c1 | 14.4 µM (active) | – |
| CN(C)c1ccc(C(=C2C=CC(=[N+](C)C)C=C2)c2ccc(N(C)C)cc2)cc1 | 10.5 µM (active) | – |
| COc1cc(C(=O)NC2CCN(C)CC2)ccc1Nc1ncc2c(n1)N(C1CCCC1)CC(F)(F)C(=O)N2C | 4.71 µM (active) | – |
| NCc1cccc(C2CCN(C(=O)c3ccc(C#Cc4ccccc4F)o3)CC2)c1 | 15.8 µM (active) | – |
| O=C1c2ccccc2C(=O)N1CCc1noc(-c2ccc(CN3CCCCCC3)s2)n1 | – | inactive |
| CC/C(=C(/CC)c1ccc(O)cc1)c1ccc(O)cc1 | 4.81 µM (active) | – |
| O=C(O)Cc1cc(I)c(Oc2ccc(O)c(I)c2)c(I)c1 | – | inactive |
| CCOC(=O)O[C@H](C)OC(=O)c1ccc2c(c1)cc(C(=O)NC1CCN(C(C)C)CC1)n2Cc1cc(-c2ccc(Cl)s2)on1 | 15.9 µM (active) | – |
| Cc1cc(F)ccc1-c1cc(N2CC[C@@H](O)[C@H]2CO)ncc1N(C)C(=O)C(C)(C)c1cc(C(F)(F)F)cc(C(F)(F)F)c1 | 20.4 µM (active) | – |
| CCCCCCCCOC(=O)c1cc(O)c(O)c(O)c1 | 12.4 µM (active) | – |
| CCCCOC(=O)c1ccc(O)cc1 | 11.7 µM (active) | – |
| CCCCCCCCCC(=O)O | – | inactive |
| COc1cccc([C@H](O)C2CCN(CCc3ccc(F)cc3)CC2)c1OC | – | inactive |
| CCN(CC)C(=O)c1cc(S(=O)(=O)Cc2ccccc2)c(N2CCC(c3ccccc3)CC2)cc1N(CC)CCN(C)C | 6.22 µM (active) | – |
| Cc1occc1C(=O)Nc1ccc(C(=O)N2CCC(F)(F)/C(=C\C(=O)N3CCC(N4CCCCC4)CC3)c3ccccc32)cc1 | 3.24 µM (active) | – |
| Cc1oc2c(NC(=O)c3c(Cl)cccc3Cl)cccc2c1C(C)(C)O | – | inactive |
